± gives the standard deviation of the averaged measurements. Whole data set: some 25,000 sequences, median “ln(normalized median fluorescence intensity)” near 7.9, cut for the highest 2% near 11. The full list was thinned out, with the highest values kept by preference.
test system: PfAP2-I AP2 domain 3 (GST-tagged); experiment: gcPBM binding intensity (ln(normalized median fluorescence intensity)); higher = stronger DNA binding
How it was run: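 Using an Agilent 4 × 180k array, primer-extended double-stranded 36-bp intergenic genomic probes and negative controls were exposed for 1 h to GST-fused P. falciparum DNA-binding domains expressed in E. coli. Binding was carried out in 1× PBS with 1% milk, 0.2 mg/ml BSA, 0.5% salmon testes DNA and 0.03% Triton X-100, and protein was detected with Alexa488 anti-GST antibody and a 488 nm scan. Binding intensity is the highest Masliner-normalised natural-log median intensity across replicate spots of either probe orientation.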

Row | Sequence | gcPBM binding intensity (ln)
1 | TTTTCTTACACGAATTTTAAATTCAATATTAAACAT [CACACA_negctrl_site286] | 8.03 ± 0.44
2 | AGGATATATAATTAAGTGCATTAATTCAAAATAAAA [GTGCAC_site9702] | 11.5 ± 0.54
3 | AATATTATAAATGATACACACTTAAAATACACGCAC [CACACA_site7305] | 8.71 ± 0.22
4 | TCTATTTTTTATATGGTGCATTGTTCTTATTAATAT [GTGCAC_site9392] | 10.8 ± 0.71
5 | AAATCACATAAAACATAATCAAATGAAATATAATCA [CACACA_negctrl_site123] | 7.38 ± 0.6
6 | AACAAAATAAAAAGTAATCTTATTTATTAAAATTTT [CACACA_negctrl_site419] | 7.25 ± 0.43
7 | TAAATTATAACGTGCACACATATTTAAAATGAAATG [CACACA_site2820] | 11.3 ± 0.23
8 | AGACCTTTAATTTGTGTGCACATAATTAGTGTACAT [GTGCAC_site9434] | 9.96 ± 0.16
9 | GTACACCTATAATATACACACAACAAATATGCACAT [CACACA_site6603] | 9.64 ± 0.39
10 | TAAATTTAGAAACACACACACATATATATATATATA [CACACA_site847] | 9.36 ± 0.38
11 | TTATAATTTTTGAGCACACACAAGCATATATATATA [CACACA_site1798] | 9.475 ± 0.049
12 | TATGTTGTTTATTTAGTGCATATTTAAATATTATAA [GTGCAC_site9601] | 10.16 ± 0.078
13 | TAATATAATATATGCACACAAATATGTATTTATGTG [CACACA_site5210] | 9.14 ± 0.014
14 | TTTTTTTTTATAAATACACACGTACGGGTGCATAAC [CACACA_site8444] | 10.9 ± 0.73
15 | TGTATAAATATAATCACACATATATATATATATATA [CACACA_site4365] | 9.32 ± 0.53
16 | AATCAATTAATATTAGCATAAAATTTTATTATTTTG [XGTACX_negctrl_site479] | 7.46 ± 0.71
17 | TATCATTTATATATGTGTACTTATTTATTTATTTAT [XGTACX_site7961] | 7.96 ± 0.28
18 | TATTTTATTTGTATATTCATTTGTATAATATAAATA [TGCATGCA_negctrl_site267] | 7.37 ± 0.55
19 | ACCCTATTTATATATACACACACATATATAAATAAA [CACACA_site8980] | 8.24 ± 0.36
20 | TATATATTTGTTCACACACACACAAAAAAAAAAAAA [CACACA_site2475] | 8.08 ± 0.52
21 | AAAGAAGGGAAACACACACACACACCCACAAAAAAA [CACACA_site3766] | 8.17 ± 0.21
22 | AATATTTTAATGCACACACACAAAAAAAAAAAAAAA [CACACA_site7374] | 11.5 ± 0.73
23 | TTTTAAGGTGTGAAGGTGCAAAAAGGTAAATAGGAA | 11.2 ± 0.56
24 | AAAAATATATAACAAAGTACATATATATTTAGTAAT [XGTACX_site8791] | 7.43 ± 0.4

Row | Sequence | gcPBM binding intensity (ln)
25 | TTTAACTTTTATATAACACACATATTGTAATTATGT [CACACA_site6486] | 7.92 ± 0.33
26 | TCATAAACATTATGCACACAAAAATAAAAAAAAATA [CACACA_site1115] | 9.8 ± 0.56
27 | ATAAAGATTAACAAAGTGCATTTATATATATAATCT [GTGCAC_site9407] | 9.865 ± 0.092
28 | TTATCGGTATAATATAGTACATATAGATATATAATA [XGTACX_site1440] | 7.7 ± 0.39
29 | ATTATTTAAATGGATGCACACATGCATTAAATAAAA [CACACA_site5831] | 8.99 ± 0.82
30 | AACCCTTTTGATTTTTCTTTTTTTTTTTTTTTAAAT [CACACA_negctrl_site1667] | 7.5 ± 0.69
31 | TAGGGATTATACCACACACACATACACATAAATATA [CACACA_site3178] | 7.86 ± 0.32
32 | TTTTCAATTAATAATACACACATGTATTTATTATTA [CACACA_site5774] | 7.83 ± 0.34
33 | GAAACTATGTAATGCACACCAAAATAAAATTATTAA [CACACA_site1904] | 10.9 ± 1
34 | TTTTCTTTTTTTTTTGTGCACATAATATATAATTAT | 10.8 ± 0.14
35 | AAAAACAAACTGTGCATGCACCAAAAAAAAAAAAAA | 10.4 ± 0.35
36 | TTTTGTTTATGTGTGCATTATATTATATTTTTTATT [TGCATGCA_negctrl_site146] | 10.9 ± 0.45
37 | AAATATATATATAGTTGTACATATATCGTATATATT [XGTACX_site7867] | 7.57 ± 0.45
38 | TTCGCCCTAAATAGAGTGCATTATATATATTAATAT | 11.4 ± 0.58
39 | TTGGGTGCATATATTTGTACACATTATTTCTATTTT [XGTACX_site3688] | 11.2 ± 0.85
40 | AAAATTAGATTATGCACACACACTTAAAAATAATAA [CACACA_site1975] | 9.97 ± 0.46
41 | AAAAATAGGAACCAATATCCAACGTGACTTTATAAT [CACACA_negctrl_site1011] | 7.68 ± 0.81
42 | TGTAAATAATATAATAGTACGCATATTTTTATTGAA [XGTACX_site284] | 7.87 ± 0.17
43 | AAACACACACACAAATGTACATATATATATATATTT [XGTACX_site5090] | 7.92 ± 0.51
44 | TTTGTTTTTCATAGTGCACACATAACCAAAAATAGT [CACACA_site9030] | 11.3 ± 0.46
45 | GTGGTATAAATTTTATGTACTTAATAACTCATTAAT [XGTACX_site5555] | 7.79 ± 0.28
46 | ATTATGCACCAACACACACACACACCCCTAAAAAAT [CACACA_site2568] | 11.4 ± 0.79
47 | ATTATTATATAGTGTGCATGCAATATTAATAAAACC [TGCATGCA_site245] | 8.79 ± 0.52
